Each structure is given as a SMILES string. Several values for one entry are separate records, joined by “and”; a condition that tells them apart may be missing. Equal entries are not always repeated. Screen size: about 6,400 compounds; about 610 (9.5%) were called active. Rule as the data show it: active = activity change below about -70%; inconclusive = no clear call, values can overlap the other calls; inactive = above that. The entries come from a sample that favours actives as a whole. Some compounds were tested as several samples or in several runs, with calls that do not always agree.

The nature of the assay: Toxoplasma gondii ME49Luc growth in HeLa cells, luciferase, no IFN-y, primary screen (AID 1259421). Conditions: T. gondii ME49Luc in HeLa, 72 h, stronger effect = lower value, concentration not given here.
For `O=C(O)C1=CC(O)C(O)[C@H](O)C1` (stereo partly specified), the activity change, negative = inhibition is -17.2% (inactive). Regarding `CN(C)CCCc1cc(C(=O)Nc2ccc(-c3ccncc3)cc2)ccc1O`, the activity change, negative = inhibition was 4.74% (inactive). As to `COc1cc(CCC(C)=O)ccc1O`, the activity change, negative = inhibition was 7.65% (inactive).

As for `COc1ccc(CCCn2ncc3c2nc(N)n2nc(-c4ccco4)nc32)cc1`, the activity change, negative = inhibition is -11.7% (inactive). With `Brc1c(Br)c(Br)c2n[nH]nc2c1Br`, the activity change, negative = inhibition was 5.07% (inactive) and 22.5% (inactive). As for `CC[C@H](C)[C@H]1O[C@]2(CC[C@@H]1C)C[C@@H]1C[C@@H](C/C=C(\C)[C@@H](O[C@H]3C[C@H](OC)[C@@H](O[C@H]4C[C@H](OC)[C@@H](O)[C@H](C)O4)[C@H](C)O3)[C@@H](C)/C=C/C=C3\CO[C@@H]4[C@H](O)C(C)=C[C@@H](C(=O)O1)[C@]34O)O2`, the activity change, negative = inhibition was -65% (inactive) and -79.5% (active). Under `CCC(C)(C)C(=O)OC1CC(C)C=C2C=CC(C)C(CCC3CC(O)CC(=O)O3)C21` (stereo unspecified) stands -4.9% (inactive).

As for `C=CC(C)(C)c1cc(/C=C/C(=O)c2ccc(O)cc2)c(OC)cc1O`, the activity change, negative = inhibition is 187% (inactive).

Regarding `CC12CCC3c4ccc(OC(=O)c5ccccc5)cc4CCC3C1CCC2O` (stereo unspecified), the activity change, negative = inhibition is -15.9% (inactive).

In the case of `O=C(O)c1cc2cccc([N+](=O)[O-])c2[nH]1`, the activity change, negative = inhibition was 8.58% (inactive). For `O=C(NOCC1CC1)c1ccc(F)c(F)c1Nc1ccc(I)cc1Cl`, the activity change, negative = inhibition is 11.9% (inactive). For `CCn1c(=O)c(-c2ccn[nH]2)cc2c(C)nc(N)nc21`, the activity change, negative = inhibition is -57.4% (inactive). As for `CC(C)(C)/[N+]([O-])=C/c1ccc(S(=O)(=O)O)cc1S(=O)(=O)O`, the activity change, negative = inhibition is 8.6% (inactive). The value for `CNC(=O)c1cc(Oc2ccc(NC(=O)Nc3ccc(Cl)c(C(F)(F)F)c3)cc2)ccn1` was -70.5% (active) and -84.5% (active).

Turning to `CO[C@H]1CC(O[C@@H]2/C(C)=C/C[C@@H]3C[C@@H](C[C@]4(C=C[C@H](C)[C@@H](C5CCCCC5)O4)O3)OC(=O)[C@@H]3C=C(C)[C@@H](O)[C@H]4OC/C(=C\C=C\[C@@H]2C)[C@]43O)O[C@@H](C)C1O[C@H]1C[C@H](OC)[C@@H](O)[C@H](C)O1` (stereo partly specified), the activity change, negative = inhibition was -62.7% (inactive). Take `Fc1ccc(-n2cc(CCCCN3CCC4(CC3)OCc3ccccc34)c3ccccc32)cc1`: the activity change, negative = inhibition was -77.2% (active). Consider `CC(=O)NC(Cc1ccccc1)C(=O)O` (stereo unspecified), for which the activity change, negative = inhibition was 20.2% (inactive). Regarding `N#C/C(=C/c1ccc(O)c(O)c1)C(=O)NCc1ccccc1`, the activity change, negative = inhibition is 27.2% (inactive). As for `COc1ccc(S(=O)(=O)Nc2nnc(CC(C)C)s2)cc1`, the activity change, negative = inhibition was 16.5% (inactive). For `CNC(=O)c1cccc(NCC(=O)NCCc2ccc(OC)c(OC)c2)c1`, the activity change, negative = inhibition is 16.5% (inactive). In the case of `Cc1cccc(-c2[nH]c(C(C)(C)C)nc2-c2ccc3c(c2)OCO3)n1`, the activity change, negative = inhibition is -75.7% (active). In the case of `C[C@@H](NCCc1ccc(O)cc1)[C@@H](O)c1ccc(O)cc1`, the activity change, negative = inhibition is 24.4% (inactive). `CN1CCN(CCCCN2C(=O)CN(/N=C/c3ccc(-c4ccc(Cl)cc4)o3)C2=O)CC1`: the activity change, negative = inhibition was 16.2% (inactive). For the compound `CC(=O)S[C@@H]1CC2=CC(=O)CC[C@]2(C)[C@H]2CC[C@@]3(C)[C@@H](CC[C@@]34CCC(=O)O4)[C@H]12`, the activity change, negative = inhibition is -13.5% (inactive) and -2.91% (inactive). The value for `CO/N=C(\C(=O)N[C@@H]1C(=O)N2C(C(=O)OCOC(=O)C(C)(C)C)=C(C)CS[C@H]12)c1csc(N)n1` was 21.8% (inactive). `COC(=O)NC(C(=O)N[C@@H](Cc1ccccc1)C(O)CN(Cc1ccc(-c2ccccn2)cc1)NC(=O)C(NC(=O)OC)C(C)(C)C)C(C)(C)C` (stereo partly specified): the activity change, negative = inhibition is -10.1% (inactive).

`CC(C)[C@H]1C(=O)N[C@@H](CCCN=C(N)N)C(=O)NCC(=O)N[C@@H](CC(=O)O)C(=O)N[C@H](Cc2ccccc2)C(=O)N1C`: the activity change, negative = inhibition was 33.3% (inactive). In the case of `NS(=O)(=O)c1cc2c(cc1Cl)NC=NS2(=O)=O`, the activity change, negative = inhibition is -6.64% (inactive) and 2.69% (inactive).

Consider `C[C@H]1O[C@H](O[C@H]2[C@H](O)[C@@H](O)[C@@H](O[C@H]3[C@H](O)[C@@H](O)[C@H](O)O[C@@H]3CO)O[C@@H]2CO)[C@H](O)[C@@H](O)[C@@H]1N[C@H]1C=C(CO)[C@@H](O)[C@H](O)[C@H]1O`, for which the activity change, negative = inhibition was 8.26% (inactive). The value for `CCOc1nc2cccc(C(=O)O)c2n1Cc1ccc(-c2ccccc2-c2nn[nH]n2)cc1` was -59.6% (inactive); that for `O=[N+]([O-])c1cncn1CCN1CCOCC1` was 23.6% (inactive); that for `Cc1ccc(/C=C2\CNC/C(=C\c3ccc(C)cc3)C2=O)cc1` was -83.2% (active). The value for `CCCCCCc1ccc(O)cc1O` was 10.9% (inactive); that for `CN(C)C(=N)N=C(N)N` was 11% (inactive) and -0.508% (inactive); that for `COC[C@H](NC(=O)c1cnc(C)s1)C(=O)N[C@@H](COC)C(=O)N[C@@H](Cc1ccccc1)C(=O)C1(C)CO1` (stereo partly specified) was -88.8% (active).

As to `CC(C)(C)c1ccc(C(=O)CCCN2CCC(OC(c3ccccc3)c3ccccc3)CC2)cc1`, the activity change, negative = inhibition is -87.2% (active).

Regarding `COC1C(O)[C@@H](O)C(O)C(O)[C@H]1O` (stereo partly specified), the activity change, negative = inhibition was 4.8% (inactive). `CCN(CC)CCOc1ccc(Cc2ccccc2)cc1`: the activity change, negative = inhibition was 5.6% (inactive) and 13.5% (inactive). For the compound `COc1c(O)cc2oc3cc(O)c(CC=C(C)C)c(O)c3c(=O)c2c1CC=C(C)C`, the activity change, negative = inhibition is -80.8% (active).

As for `COC(=O)C1CC2=CC(=O)CCC2(C)C23OC2CC2(C)C(CCC24CCC(=O)O4)C13` (stereo unspecified), the activity change, negative = inhibition was 3.98% (inactive). Consider `C=C1C(=O)O[C@@H]2[C@H]3O[C@]3(C)CC/C=C(\C)CC[C@@H]12`, for which the activity change, negative = inhibition was 6.15% (inactive). In the case of `C[C@H]1CCO[C@H]2Cn3cc(C(=O)NCc4ccc(F)cc4F)c(=O)c(O)c3C(=O)N21`, the activity change, negative = inhibition was 25.9% (inactive). On to `CN1CCN(C2CCN(C(=O)Nc3cc(Oc4ccc(NC(=O)C5(C(=O)Nc6ccc(F)cc6)CC5)c(F)c4)ccn3)CC2)CC1`, for which the activity change, negative = inhibition was -66.6% (inactive). On to `CCc1nc(C)ccc1O`, for which the activity change, negative = inhibition was -11.9% (inactive).

With `O=c1cc(N2CCOCC2)oc2c(-c3ccccc3)cccc12`, the activity change, negative = inhibition was 13.4% (inactive). Consider `C[C@]12CCC(=O)C=C1CCC1C2C(=O)C[C@@]2(C)C1CC[C@]2(O)C(=O)CO` (stereo partly specified), for which the activity change, negative = inhibition was -0.365% (inactive) and 6.68% (inactive). The value for `CC(C)C(=O)Nc1ccc([N+](=O)[O-])c(C(F)(F)F)c1` was 12.9% (inactive); that for `COC(=O)C1=C(C)NC(C)=C(C(=O)OCCCN2CCC(c3ccccc3)(c3ccccc3)CC2)[C@H]1c1cccc([N+](=O)[O-])c1` was -68.2% (inactive) and -79.8% (active).

With `CN1CCN(C(=O)c2nc3ccc(Cl)cc3[nH]2)CC1`, the activity change, negative = inhibition is 1.51% (inactive) and 15.6% (inactive).

Turning to `CCCCCCCCCCCCCCCC[n+]1ccccc1`, the activity change, negative = inhibition was -12.3% (inactive) and -82.5% (active). The value for `O=C(Nc1ccccc1)c1cc([N+](=O)[O-])ccc1Cl` was 14.5% (inactive) and 9.52% (inactive); that for `O=C(O)c1ccc(-c2ccc3cc(O)c(C45CC6CC(CC(C6)C4)C5)cc3c2)cc1` was -2.82% (inactive).

On to `CCC[N+]12C3C[C@H](C4C(O)[C@]5(C[C@@H]41)c1ccccc1N(C)[C@@H]35)[C@H](CC)[C@H]2O` (stereo partly specified), for which the activity change, negative = inhibition is 10.9% (inactive). Regarding `CN(Cc1cnc2nc(N)nc(N)c2n1)c1ccc(C(=O)N[C@@H](CCC(=O)O)C(=O)O)cc1`, the activity change, negative = inhibition is -80.9% (active) and -28.7% (inactive). For the compound `O=C(O)/C=C/c1ccc(Cn2ccnc2)cc1`, the activity change, negative = inhibition is -0.196% (inactive) and 8.1% (inactive). For `O=c1[nH]c(=O)n([C@H]2CC(O)[C@@H](CO)O2)cc1C(F)(F)F` (stereo partly specified), the activity change, negative = inhibition is 7.06% (inactive). As for `Cc1ncc(NC(=O)c2ccc(CN3CCN(C)CC3)c(C(F)(F)F)c2)cc1Nc1nccc(-c2cccnc2)n1`, the activity change, negative = inhibition is -77.9% (active). The value for `CC(=O)NC[C@H]1CN(c2ccc(N3CCN(C(=O)CO)CC3)c(F)c2)C(=O)O1` was 6.07% (inactive); that for `Nc1cc(-c2ccncc2)c[nH]c1=O` was 3.96% (inactive) and 3.4% (inactive). Under `CCCCOC(=O)c1cc2c(cn1)[nH]c1ccccc12` stands 42.7% (inactive) and 253% (inactive); under `CC1(C)C(=O)N=C2c3ccccc3C(=O)C(=O)C21` (stereo unspecified), -89.1% (active).

In the case of `CCCOc1ccc(Br)cc1-c1cc(-c2ccc(Cl)cc2)[nH]c1-c1ccncc1`, the activity change, negative = inhibition was -7.79% (inactive).

For `CN1Cc2c(C(=O)OC(C)(C)C)ncn2-c2ccsc2C1=O`, the activity change, negative = inhibition was 4.12% (inactive) and 13% (inactive).

Turning to `Cc1c(C)n(Cc2ccccc2)c2ccc(C(=O)OCCN(C)C)cc12`, the activity change, negative = inhibition is 11.3% (inactive). For the compound `CN(C)C(=O)COC(=O)Cc1ccc(OC(=O)c2ccc(N=C(N)N)cc2)cc1`, the activity change, negative = inhibition is 0.553% (inactive). With `COC(=O)Nc1nc2ccc(C(=O)C3CC3)cc2[nH]1`, the activity change, negative = inhibition is -35.4% (inactive). With `O=C(NOCC(O)CO)c1cc(Br)c(F)c(F)c1Nc1ccc(I)cc1F` (stereo unspecified), the activity change, negative = inhibition is 8.99% (inactive). In the case of `C[C@]12CCC3c4ccc(O)cc4CCC3C1CC[C@@H]2O` (stereo partly specified), the activity change, negative = inhibition is -87.4% (active). Under `O=C1Cc2c([nH]c3ccc(Br)cc23)-c2ccccc2N1` stands 406% (inactive) and -6.73% (inactive). Under `CCCC(=O)Oc1ccc2[nH]c(C(=O)c3cc4ccccc4[nH]3)cc2c1` stands 5.11% (inactive); under `CS(=O)(=O)CCNCc1nc(-c2ccc3ncnc(Nc4ccc(OCc5cccc(F)c5)c(Cl)c4)c3c2)cs1`, -30.2% (inactive) and 30.3% (inactive).
